Source: the supplement of paper PMC11417369
± gives the standard deviation of the averaged measurements. Over roughly 25,000 sequences, “ln(normalized median fluorescence intensity)” has its median near 8.9; the highest 2% begin near 10. The full list was thinned out, with the highest values kept by preference.

These sequences were tested on PfAP2-LT AP2 domain (GST-tagged) (assay: gcPBM binding intensity (ln(normalized median fluorescence intensity)); higher = stronger DNA binding).
Procedure, shortened: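 For binding intensity, the highest Masliner-normalised natural-log median intensity across replicate spots of either probe orientation was taken. Protein bound to the array was stained with Alexa488 anti-GST antibody and scanned at 488 nm. The protein, GST-tagged P. falciparum DNA-binding domains from E. coli at about 25 μg on average, had been applied for 1 h to an Agilent 4 × 180k array of primer-extended double-stranded 36-bp intergenic genomic probes and negative controls.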

Sequence | gcPBM binding intensity (ln)
ATTATGTGCCAATACACACACACATATATATATATA [CACACA_site468] | 10.38 ± 0.078
AAAAAAAAAAAAGAACGTACAAATTAATTTATAGAA [XGTACX_site5584] | 8.73 ± 0.57
AAAATGAACAAACACACACACATATATATATATATA [CACACA_site2403] | 10.27 ± 0.057
CGTATTTATATAATTACACACCATATTATAATTATT [CACACA_site3760] | 8.84 ± 0.44
CAAAGGGAAATTAACACACACATATTTATATTTATA [CACACA_site7202] | 9.2 ± 0.47
AAAAAAAAAAGACACACACACATATAAATATAAATA [CACACA_site6899] | 9.81 ± 0.26
TATACACCCAGACACACACACACACCCAAAAAAAAA [CACACA_site497] | 10.2 ± 0.3
AAAAAAGATAATTATGCACACACACCCACCCACCCA [CACACA_site8825] | 10.085 ± 0.0071
ATAATATATATGAAATGTACATAAATTTAATGCGAC [XGTACX_site5394] | 9.18 ± 0.45
GGAATATTTATACATACACACATATATTTATTTATA [CACACA_site6883] | 8.91 ± 0.38
ACTTTTTTTTTGTGTGTGCACTCGATTATATACATA [GTGCAC_site9846] | 9.57 ± 0.46
CATATATAGATATATACACACATACATACATACATA [CACACA_site7748] | 9.3 ± 0.27
TAAATTTATAGACACACACACATATAAATAAATATA [CACACA_site6530] | 9.71 ± 0.22
TATATTAAGAAACACACACACATATATATATATATA [CACACA_site1609] | 9.82 ± 0.23
TCATAGTATGGACACACACACACACCCATATATATA [CACACA_site5033] | 10 ± 0.25
ATTTAAATAATATGTACACACATTTAAAAAATTATA [CACACA_site2816] | 8.76 ± 0.44
ACATATATTATTATATGTACATATATTAATTATATA [XGTACX_site3400] | 8.66 ± 0.28
AGTATACATATATATACACACACACCGATATATATA [CACACA_site8357] | 9.74 ± 0.23
TAGATACATACACGCACACACATATATATATATATA [CACACA_site12] | 10.11 ± 0.035
TTATTATTATGATTATTATGATGATTATACAACTGT [TGCATGCA_negctrl_site241] | 8.85 ± 0.35
TTTTTTTTTTTGTGGGTGCGTTTATAAAAACAGGAA | 8.42 ± 0.33

Sequence | gcPBM binding intensity (ln)
ACCCTATAGGTAACTACACACCGCATATTGTTTACT [CACACA_site7436] | 9.15 ± 0.34
TATTCCCCCCAACACACACACACACCGACATACCAC [CACACA_site8723] | 10.8 ± 0.26
TACATACATACATACACACACACATATAAATACATA [CACACA_site4626] | 10.1 ± 0.4
GTTATATGTTATATATATATATATATATATATATAT [TGCATGCA_negctrl_site428] | 9.51 ± 0.27
AAATAAAACAGACACACACACACATACACAAAAAAA [CACACA_site7753] | 10.1 ± 0.22
TAATTTAGTATCTTTACATGCGGGCATTATGTCATA [TGCATGCA_site167] | 8.74 ± 0.4
TTTAAGCAAAAACACACACACATATATATATATATA [CACACA_site349] | 10.1 ± 0.16
ACCTATTTCAAACACACACACACACTAACAAACATA [CACACA_site8233] | 10 ± 0.13
GCGTTGTTTTTAAAAAGTACATTTTTATATAAGTTA [XGTACX_site8780] | 8.54 ± 0.46
GTAAATACACATATGTGTACATATATATATATATAT [XGTACX_site3696] | 9.67 ± 0.31
ATGCAAATGTGCATCACACACACTAATGGGTATGTA [CACACA_site2893] | 9.41 ± 0.31
AGAGATATAAGAAAAGCACACACACCCAAAAAAAAA [CACACA_site8917] | 9.96 ± 0.29
AAAAGTATATATTCAGTGCATAGTCTTTAAATATAA [GTGCAC_site9522] | 8.7 ± 0.38
AATTGTTCGATATATGCACACAGTTTTGTTATTTTT [CACACA_site1615] | 9.25 ± 0.34
TAATACTTAATGAACACATGCACATATACATAGTAT [TGCATGCA_site496] | 8.82 ± 0.47
AAAAAAAGTAAATGTTGTACTATAATATGTAATATA [XGTACX_site7966] | 8.63 ± 0.55
TTATATTATATATATGTGCACATTTTTAAACTTGGA | 8.77 ± 0.47
AAATATATATATATATATATATATGTGTGTGTATAT [GTGCAC_negctrl_site1] | 9.79 ± 0.45
AAAATAAGCGTGAAACGTACATATTACATTATTATA [XGTACX_site8914] | 8.78 ± 0.56
AATAGGATATGGTACATTTTTTGTATACTTTTTGTT [CACACA_negctrl_site1804] | 8.91 ± 0.47
ACACATAAATGTATATATATATAAATATATGTATGT [CACACA_negctrl_site1532] | 9.12 ± 0.33

Sequence | gcPBM binding intensity (ln)
AACAAAAAAACAAACACACACACACCCATATATATA [CACACA_site3652] | 10.03 ± 0.042
TATTTTTTTAATAACTGTACTTTTTTGTCAAATGGA [XGTACX_site4179] | 8.32 ± 0.49
TACAAACACCCATATACACACAAAAAAAAAATAAAA [CACACA_site5421] | 9.24 ± 0.49
TGCATTATATTAAATTTTTTATTTGTTGATGTTATA [GTGCAC_negctrl_site371] | 8.57 ± 0.47
TTTTATGTTTTAAAATGTACGTGTCAATGAATAAGT [XGTACX_site6239] | 8.52 ± 0.42
AAAAAATAAAACATATATAATATATAATATATATAT [GTGCAC_negctrl_site447] | 8.69 ± 0.4
GATGGATTTATTTAAAGTACATATTTAAAAAACTGT [XGTACX_site7567] | 8.51 ± 0.49
CGGACATACTAACGGACACACGTAAGAAAAAAAAAG [CACACA_site4504] | 9.05 ± 0.64
TTTGCTTCGATATATTCACACATTTTTTTTCTTATT [CACACA_site4499] | 8.91 ± 0.46
AACGCACGAGGACACACACACATATTTATATTTATA [CACACA_site6608] | 9.82 ± 0.41
ACATCAAGCAGACACACACACACACCCACCCACCGA [CACACA_site371] | 10.4 ± 0.11
AACATACACATATACACACACACATATATACCTATA [CACACA_site6643] | 10 ± 0.31
AACAAATACGAACACACACACACACTAAAAAAAAAA [CACACA_site6386] | 10.3 ± 0.2
AAAAAATTAGATTATGCACACACACTAATAAATAAT [CACACA_site8604] | 9.38 ± 0.32
TACGGACATACTAACGGACACACGTAAGAAAAAAAA [CACACA_site602] | 9.03 ± 0.56
AACAAACACGGACACACACACACACTAGAATGATTA [CACACA_site5364] | 10.2 ± 0.31
TTTTTTTTGGAATTCACACAAATATAACATGGGTAT [CACACA_site5185] | 8.7 ± 0.38
ATTATGCTACAAGGAGAACACACAATTGCCACTTTT [CACACA_site8673] | 9.1 ± 0.46
TTTTCCTTTACATAATGTACACAAAAAAAAAAAAAA [XGTACX_site716] | 8.21 ± 0.35
